Where “and” joins values, the source holds several entries; their conditions need not be identical. Identical values can stand only once. Some compounds were tested as several samples or in several runs, with calls that do not always agree. Calls of active or inactive are those of the source. Unless noted, calls follow the shape of the dose curve; as a rule, active = well fitted curve in the direction sought with a large enough effect in the repeat runs; inconclusive = weak or mixed curves; inactive = no such curve, though single readings can be large; an effect the other way counts as inactive or inconclusive.
Legend:
[1] = qHTS assay for small molecules that induce genotoxicity in human embryonic kidney cells expressing luciferase-tagged ATAD5 (AID 651632); also: nearly all actives have a fitted effect of over 15% in size; also: potency is read from the fitted curve at half-maximal effect
In short: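 Genotoxicity read-out via ATAD5-luciferase: HEK293T cells, 16 hr compound incubation at 37C, Amplite detection.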

[2] = qHTS assay for small molecule disruptors of the mitochondrial membrane potential - cell viability (AID 720634; calls by dose curve;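 also: human HepG2 liver cancer cells; series mostly up to about 83 µM; nearly all actives have a fitted effect of over 20% in size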)
In short: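 Human hepatoma HepG2 cells were treated for 1 hr with test chemicals, then given m-MPI dye and CellTiter-Glo. Cell viability reflects luminescence proportional to cellular ATP.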

[3] = biological target: Glucocorticoid receptor (Homo sapiens) (UniProt P04150); test: qHTS assay to identify small molecule agonists of the glucocorticoid receptor (GR) signaling pathway (AID 720691; active = well fitted activation curve with a large enough effect in the signal ratio in the repeat runs, not every such curve was filed as active; inconclusive = weak or mixed curves, or effect the other way; inactive = no such curve, though single readings can be large or run the other way; the % refers to the signal ratio)
In short: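 Beta-lactamase reporter activity, read as fluorescence intensity, was measured in GR-bla HeLa cells exposed to compounds for 18 h at 37 C and then loaded with LiveBLAzer B/G FRET substrate for 2 h at room temperature.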

[4] = qHTS assay for identifying genotoxic compounds that show differential cytotoxicity against isogenic chicken DT40 cell lines with known DNA damage response pathways - wild type cell line (AID 743012); also: nearly all actives have a fitted effect of over 60% in size; also: potency is read from the fitted curve at half-maximal effect
In short: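 Quantitative HTS on parental DT40 cells: 40 h compound treatment at 37 C/5% CO2, with viability then determined by CellTiter-Glo luminescence. Values serve as the DNA repair-proficient reference for differential cytotoxicity.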

[5] = qHTS assay for identifying genotoxic compounds that show differential cytotoxicity against isogenic chicken DT40 cell lines with known DNA damage response pathways - Rev3 mutant cell line (AID 743014); also: nearly all actives have a fitted effect of over 55% in size; also: potency is read from the fitted curve at half-maximal effect
[6] = qHTS assay for identifying genotoxic compounds that show differential cytotoxicity against isogenic chicken DT40 cell lines with known DNA damage response pathways - Rad54/Ku70 mutant cell line (AID 743015); also: nearly all actives have a fitted effect of over 60% in size; also: potency is read from the fitted curve at half-maximal effect
[7] = qHTS assay to identify small molecule antagonists of the thyroid receptor (TR) signaling pathway - cell viability counter screen (AID 743064); also: nearly all actives have a fitted effect of over 50% in size; also: potency is read from the fitted curve at half-maximal effect
In short: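 Compounds were tested on GH3.TRE-Luc cells in the presence of T3 at 1 nM final. Following 23.5 h at 37 °C, cell viability was quantified by CellTiter-Fluor.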

[8] = qHTS assay to identify small molecule antagonists of the thyroid receptor (TR) signaling pathway (AID 743065); also: nearly all actives have a fitted effect of over 55% in size; also: potency is read from the fitted curve at half-maximal effect
In short: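 Antagonism measured as loss of luciferase signal in GH3 cells stably carrying a TRE-luciferase reporter, co-treated with compound and T3 (1 nM final) for 23.5 h at 37 C. Viability was read in the same well by CellTiter-Fluor.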

[9] = tested on: thyroid hormone receptor (rat, GH3 cells); test: qHTS assay to identify small molecule agonists of the thyroid receptor (TR) signaling pathway (AID 743066; calls by dose curve; also: potency is read from the fitted curve at half-maximal effect)
[10] = biological target: Estrogen receptor (Homo sapiens) (UniProt P03372); test: qHTS assay to identify small molecule antagonists of the estrogen receptor alpha (ER-alpha) signaling pathway (AID 743069; active = well fitted curve in the direction sought with a large enough effect in the signal ratio in the repeat runs, not every such curve was filed as active; inconclusive = weak or mixed curves, or effect the other way; inactive = no such curve, though single readings can be large or run the other way; the % refers to the signal ratio)
In short: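 ER-alpha-UAS-bla GripTite HEK293 line; 2% charcoal-stripped FBS overnight; plated, 4 hr 37C/5% CO2; cpd in DMSO + 17beta-estradiol, 18 hr 37C; LiveBLAzer B/G FRET substrate 2 hr RT; fluorescence intensity.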

[11] = biological target: Estrogen receptor (Homo sapiens) (UniProt P03372); test: qHTS assay to identify small molecule agonists of the estrogen receptor alpha (ER-alpha) signaling pathway (AID 743075; calls by dose curve;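 also: HEK293 GripTite cells with ER-alpha and UAS-driven beta-lactamase reporter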; also: potency is read from the fitted curve at half-maximal effect)
[12] = biological target: Estrogen receptor (Homo sapiens) (UniProt P03372); test: qHTS assay to identify small molecule agonists of the estrogen receptor alpha (ER-alpha) signaling pathway using the BG1 cell line (AID 743079); also: nearly all actives have a fitted effect of over 20% in size; also: potency is read from the fitted curve at half-maximal effect
[13] = qHTS assay to identify small molecule antagonists of the estrogen receptor alpha (ER-alpha) signaling pathway using the BG1 cell line (AID 743080; calls by dose curve;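 also: BG1 cells stimulated with 17beta-estradiol alongside compound; series mostly up to about 70 µM; nearly all actives have a fitted effect of over 25% in size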)
In short: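 Luciferase inhibition measured with ONE-Glo after 30 min at RT in BG1Luc4E2 cells given test compounds and 17beta-estradiol for 21.5 h at 37 C; CellTiter-Fluor viability read in the same wells beforehand.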

[14] = biological target: Aryl hydrocarbon receptor (Homo sapiens) (UniProt P35869); test: qHTS assay to identify small molecule that activate the aryl hydrocarbon receptor (AhR) signaling pathway (AID 743085); also: nearly all actives have a fitted effect of over 15% in size; also: potency is read from the fitted curve at half-maximal effect;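 as to activation: HG2L7.5c1 human HepG2 liver cells with stably integrated DRE-driven firefly reporter; series mostly up to about 70 µM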
In short: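 24 h compound exposure, 37C, HepG2-derived HG2L7.5c1 cells with DRE-responsive luciferase. Readouts: fluorescence viability, then luminescence at room temperature after 30 min.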

[15] = qHTS assay for small molecule disruptors of the mitochondrial membrane potential (AID 720635); also: potency is read from the fitted curve at half-maximal effect
In short: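 Mitochondrial membrane potential tracked with Mito-MPS dye, red aggregates (ex 540/em 590 nm) against green monomers (ex 490/em 535 nm). Compound treatment 1 hr at 37C, dye 30 min in HepG2.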

[16] = qHTS assay to test for compound auto fluorescence at 535 nm (green) in HepG2 cells (AID 720675); also: potency is read from the fitted curve at half-maximal effect
[17] = qHTS assay to test for compound auto fluorescence at 535 nm (green) in HEK293 cells (AID 720680)
[18] = qHTS assay to identify small molecule antagonists of the estrogen receptor alpha (ER-alpha) signaling pathway using the BG1 cell line - cell viability counter screen (AID 743081);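 also: compound given together with 17beta-estradiol as the ER stimulus; series mostly up to about 70 µM; nearly all actives have a fitted effect of over 45% in size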
[19] = qHTS assay for small molecule agonists of the p53 signaling pathway (AID 651631; calls by dose curve; also: nearly all actives have a fitted effect of over 15% in size; also: potency is read from the fitted curve at half-maximal effect)
In short: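 Quantitative high-throughput format: 4,000 p53RE-bla HCT-116 cells/well, 5 h pre-incubation, 16 h compound exposure at 37 °C, 2 h room-temperature substrate step, fluorescence intensity measured.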

[20] = biological target: Peroxisome proliferator-activated receptor gamma (Homo sapiens) (UniProt P37231); test: qHTS assay to identify small molecule agonists of the peroxisome proliferator-activated receptor gamma (PPARg) signaling pathway (AID 743094; active = well fitted activation curve with a large enough effect in the signal ratio in the repeat runs, not every such curve was filed as active; inconclusive = weak or mixed curves, or effect the other way; inactive = no such curve, though single readings can be large or run the other way; the % refers to the signal ratio)
In short: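 Stably transfected HEK293H cells (GeneBLAzer PPARg UAS-bla) were incubated with test substances for 17 h at 37C after a 5 h pre-incubation; beta-lactamase activity was then detected by FRET substrate fluorescence.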

Measured: Potency

Sequence of Estrogen receptor (Homo sapiens) (P03372 whole entry, looked up): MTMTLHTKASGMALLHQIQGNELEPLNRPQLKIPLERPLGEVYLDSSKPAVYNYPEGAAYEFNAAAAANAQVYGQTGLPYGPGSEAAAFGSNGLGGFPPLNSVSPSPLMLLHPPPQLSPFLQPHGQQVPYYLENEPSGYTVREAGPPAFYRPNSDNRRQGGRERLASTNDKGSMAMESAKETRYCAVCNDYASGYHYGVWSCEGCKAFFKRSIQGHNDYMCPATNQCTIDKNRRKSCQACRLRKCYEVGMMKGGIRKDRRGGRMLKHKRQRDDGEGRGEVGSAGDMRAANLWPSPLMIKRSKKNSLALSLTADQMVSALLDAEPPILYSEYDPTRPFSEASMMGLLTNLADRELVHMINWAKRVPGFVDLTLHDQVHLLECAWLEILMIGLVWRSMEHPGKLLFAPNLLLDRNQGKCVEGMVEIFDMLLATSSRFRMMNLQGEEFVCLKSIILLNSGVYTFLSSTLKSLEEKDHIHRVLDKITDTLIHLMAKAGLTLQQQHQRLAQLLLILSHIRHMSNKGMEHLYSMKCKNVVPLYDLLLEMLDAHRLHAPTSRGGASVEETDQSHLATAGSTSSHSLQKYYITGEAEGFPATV
Sequence of Aryl hydrocarbon receptor (Homo sapiens) (P35869 whole entry, looked up): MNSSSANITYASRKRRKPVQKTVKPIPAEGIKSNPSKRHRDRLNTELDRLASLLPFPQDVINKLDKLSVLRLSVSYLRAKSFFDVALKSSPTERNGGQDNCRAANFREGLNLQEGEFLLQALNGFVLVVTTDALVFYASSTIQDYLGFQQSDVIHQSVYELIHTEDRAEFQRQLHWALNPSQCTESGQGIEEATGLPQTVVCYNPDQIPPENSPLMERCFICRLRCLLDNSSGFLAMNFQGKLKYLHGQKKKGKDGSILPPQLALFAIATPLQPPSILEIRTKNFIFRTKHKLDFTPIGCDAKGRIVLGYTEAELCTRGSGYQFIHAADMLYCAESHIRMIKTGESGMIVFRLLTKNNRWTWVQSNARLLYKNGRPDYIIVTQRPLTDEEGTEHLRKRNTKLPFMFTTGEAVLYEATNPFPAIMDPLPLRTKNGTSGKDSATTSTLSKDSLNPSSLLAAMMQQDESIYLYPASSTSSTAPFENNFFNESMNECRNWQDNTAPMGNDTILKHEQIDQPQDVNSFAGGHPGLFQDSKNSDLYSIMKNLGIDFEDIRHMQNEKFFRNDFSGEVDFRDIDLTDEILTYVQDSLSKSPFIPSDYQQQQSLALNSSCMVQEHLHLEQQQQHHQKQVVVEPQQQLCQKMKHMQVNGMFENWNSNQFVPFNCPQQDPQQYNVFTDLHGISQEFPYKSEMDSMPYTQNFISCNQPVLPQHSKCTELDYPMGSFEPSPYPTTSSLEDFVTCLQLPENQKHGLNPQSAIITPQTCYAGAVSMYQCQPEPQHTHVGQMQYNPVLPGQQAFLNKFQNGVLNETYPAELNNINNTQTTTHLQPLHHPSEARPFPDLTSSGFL
Sequence of Peroxisome proliferator-activated receptor gamma (Homo sapiens) (P37231 whole entry, looked up): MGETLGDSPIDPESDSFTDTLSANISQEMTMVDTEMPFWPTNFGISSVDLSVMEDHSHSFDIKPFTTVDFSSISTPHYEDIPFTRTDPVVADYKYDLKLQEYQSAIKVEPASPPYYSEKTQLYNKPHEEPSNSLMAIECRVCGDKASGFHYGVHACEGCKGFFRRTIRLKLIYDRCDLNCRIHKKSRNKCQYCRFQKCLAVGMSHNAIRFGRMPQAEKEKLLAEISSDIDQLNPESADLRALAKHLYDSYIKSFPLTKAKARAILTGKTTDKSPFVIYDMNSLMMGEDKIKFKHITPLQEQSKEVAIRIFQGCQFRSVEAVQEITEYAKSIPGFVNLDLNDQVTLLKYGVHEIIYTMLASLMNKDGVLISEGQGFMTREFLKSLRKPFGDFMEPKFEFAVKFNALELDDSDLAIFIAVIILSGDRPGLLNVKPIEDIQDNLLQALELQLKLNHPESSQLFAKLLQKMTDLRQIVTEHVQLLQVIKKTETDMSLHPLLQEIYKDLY
Sequence of Glucocorticoid receptor (Homo sapiens) (P04150 whole entry, looked up): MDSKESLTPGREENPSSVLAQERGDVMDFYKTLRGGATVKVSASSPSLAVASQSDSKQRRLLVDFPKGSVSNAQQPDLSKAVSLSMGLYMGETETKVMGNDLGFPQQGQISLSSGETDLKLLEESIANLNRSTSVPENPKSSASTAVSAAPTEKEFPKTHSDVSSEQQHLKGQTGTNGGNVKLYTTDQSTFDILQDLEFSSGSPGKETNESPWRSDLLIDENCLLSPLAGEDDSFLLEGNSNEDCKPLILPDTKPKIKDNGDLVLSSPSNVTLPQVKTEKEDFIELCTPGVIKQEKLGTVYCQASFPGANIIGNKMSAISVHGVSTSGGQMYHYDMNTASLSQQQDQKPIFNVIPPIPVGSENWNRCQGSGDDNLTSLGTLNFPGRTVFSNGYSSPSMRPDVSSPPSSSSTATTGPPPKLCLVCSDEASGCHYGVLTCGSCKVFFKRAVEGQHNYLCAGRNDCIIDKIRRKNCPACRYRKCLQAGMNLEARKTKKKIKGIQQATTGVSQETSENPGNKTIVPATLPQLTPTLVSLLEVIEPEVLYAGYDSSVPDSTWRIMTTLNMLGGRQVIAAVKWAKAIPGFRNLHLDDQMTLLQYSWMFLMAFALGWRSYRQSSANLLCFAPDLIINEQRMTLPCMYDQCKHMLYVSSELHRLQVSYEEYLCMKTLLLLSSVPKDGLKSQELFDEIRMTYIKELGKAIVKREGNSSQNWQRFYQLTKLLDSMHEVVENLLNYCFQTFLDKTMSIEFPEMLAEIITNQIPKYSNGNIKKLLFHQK

CCNCC(O)c1cccc(O)c1 (stereo not drawn)
inactive: [1] | [2] | [3] | [4] | [5] | [6] | [7] | [8] | [9] | [10] | [11] | [12] | [13] | [14]

CN(C)CCCCCCN(C)C (tested in a mixture with another compound)
inactive: [2] | [15] | [16] | [17] | [3] | [4] | [5] | [6] | [7] | [8] | [9] | [18]

NCC(O)c1cccc(O)c1 (stereo not drawn)
inactive: [19] | [1] | [2] | [17] | [4] | [5] | [6] | [7] | [8] | [9] | [10] | [11] | [12] | [13] | [18] | [14] | [20]

CN1c2ccccc2C(NCCCCCCC(=O)O)c2ccc(Cl)cc2S1(=O)=O (stereo not drawn)
inactive: [1] | [16] | [17] | [3] | [8] | [9] | [10] | [11] | [12] | [13] | [18] | [14] | [20]

COC([CH2][Hg])CNC(=O)c1ccccc1OCC(=O)O (stereo not drawn)
inactive: [2] | [15] | [16] | [17] | [7] | [10] | [11] | [12] | [13] | [18]
active: [4] 1.68 µM | [6] 2.98 µM

CC1(C)[C@H](C=C(Cl)Cl)[C@H]1C(=O)OCc1c(F)c(F)cc(F)c1F
inactive: [2] | [16] | [4] | [6] | [8] | [9] | [10] | [11] | [12] | [13] | [18] | [14]

CCCC(C)C1(CC)C(=O)NC(=O)NC1=O (stereo not drawn)
inactive: [1] | [2] | [16] | [17] | [4] | [5] | [6] | [7] | [8] | [9] | [10] | [11] | [12] | [13] | [18] | [14] | [20]

NCC[C@H](O)C(=O)N[C@@H]1C[C@H](N)[C@@H](O[C@H]2O[C@H](CN)[C@@H](O)[C@H](O)[C@H]2N)[C@H](O[C@@H]2O[C@H](CO)[C@@H](O)[C@H]2O)[C@H]1O
inactive: [2] | [16] | [17] | [4] | [5] | [6] | [7] | [8] | [9] | [11] | [12] | [13] | [18] | [14]

OC[C@@H](O)[C@H]1O[C@@H]2O[C@@H](C(Cl)(Cl)Cl)O[C@@H]2[C@H]1O
inactive: [1] | [2] | [15] | [16] | [17] | [3] | [5] | [6] | [7] | [8] | [9] | [10] | [11] | [12] | [13] | [18] | [20]

COc1ccc(OC)c([C@@H](O)[C@H](C)N)c1
active: [9] 29.8 µM
inactive: [19] | [1] | [2] | [15] | [16] | [17] | [3] | [4] | [5] | [6] | [7] | [8] | [10] | [11] | [12] | [13] | [18] | [14]

CNC(=O)Oc1ccccc1C(=O)Nc1ccccc1
inactive: [1] | [17] | [3] | [7] | [9] | [10] | [11] | [18] | [20]
active: [15] 5.96 µM | [4] 29.8 µM | [6] 29.8 µM | [14] 23.7 µM

[S]=[Sb](=[S])[S][Sb](=[S])=[S]
inactive: [19] | [2] | [16] | [6] | [7] | [8] | [9] | [10] | [11] | [12] | [13] | [18] | [14] | [20]

COc1cc([C@@H]2c3cc4c(cc3[C@@H](O)[C@H]3COC(=O)[C@H]23)OCO4)cc(OC)c1O
inactive: [2] | [16] | [17] | [3] | [10] | [12]
active: [19] 168 nM | [1] 1.88 µM | [15] 2.11 µM | [4] 0.237 µM | [5] 0.266 µM | [7] 10.6 µM | [8] 266 nM

CC(=O)O[C@H]1CC[C@H]2[C@@H]3CCC4=CC(=O)CCC4=C3C=C[C@]12C
active: [4] 23.7 µM | [11] 2.68 µM [inconclusive] | [12] 531 nM
inactive: [1] | [2] | [16] | [17] | [7] | [8] | [9] | [13] | [18] | [20]

O=C1OC2(c3cc(Br)c(O)cc3Oc3c2cc(Br)c(O)[c]3[Hg])c2ccccc21 (stereo not drawn)
inactive: [1] | [3] | [7] | [10] | [11] | [12] | [13] | [14]
active: [16] 10 µM | [5] 11.4 µM

Cc1ccccc1-n1c(C)nc2ccccc2c1=O
inactive: [19] | [1] | [2] | [15] | [16] | [3] | [8] | [9] | [10] | [11] | [13] | [18] | [20]
inactive and 53.9 µM (active): [12]
inactive and 24.1 µM (active): [7]
active: [4] 42.8 µM | [5] 53.9 µM | [6] 60.4 µM

— PubChem BioAssay (Tox21)
